Bioassay records: PubChem, National Center for Advancing Translational Sciences (NCATS)
KDM5B inh: inhibitors of human KDM5B histone demethylase. Potency, µM (top dose mostly 57.7 µM), usual class: inhibitors. hit rate 2.6% among 220,000. AID 1347165. KDM5B demethylase, FDH-coupled NADH fluorescence (FDH is formaldehyde dehydrogenase). Q9UGL1; active = well fitted inhibition curve with a large enough effect; note: 0% is about no effect; nearly all actives have a fitted effect of over 70% in size
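Coupled FDH/NAD⁺ fluorescence readout. KDM5BΔAP 200 nM final; compound titration, 10 min RT preincubation; substrate mix 12.5 µM H3K4me3, 25 µM 2-OG, 50 µM Fe(II), 100 µM ascorbate, 0.25 mM NAD⁺, 0.25 U/mL FDH; ΔRFU over 30 min.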
The depositor's hits bear a star; i = inactive; ! = not confirmed by another sample. Many of the other results were omitted from the sample, so hits are more common in it than they were. Potency is the fitted concentration of half-maximal effect.

SMILES	KDM5B inh
COc1ccc(Nc2cc3c(cn2)CN(Cc2ccncc2)CCN3)cc1OC	i
CCn1ncc(N2CCCC(CC(=O)NCCc3ccccn3)C2)cc1=O (stereo not given)	i
Cc1cccc(C(=O)N2CCC(Oc3cccnc3)C2)c1 (stereo not given)	i
O=C(Nc1cccnc1)c1nc2c(o1)CCN(Cc1cccc(O)c1)CC2	i
CCOC(=O)c1nc(Nc2ccc(OC(C)C)cc2)c2ccccc2n1	i
CCN1CCN(CCCN2CC3(CCN(Cc4ncc[nH]4)CC3)OC2=O)CC1	i
CC1(CCCCN2CCOCC2)COc2ccc(C(=O)NCc3ccccc3)cc2N1 (stereo not given)	39.8µM*
c1cncc(Nc2cc3c(cn2)CN(Cc2ccsc2)CCN3)c1	i
CN(C(=O)c1ccc2c(c1)NC(=O)CS2)c1ccccc1	i
COc1cc(OC)cc(-c2nc(-c3nnn4c3COC(c3ccc(Cl)cc3)C4)no2)c1 (stereo not given)	i
Cc1nn(C)c(C)c1CCC(=O)N1C[C@@H](CO)[C@H](c2ccccn2)C1	i
O=C(O)CCn1c(=S)n(CCC(=O)O)c2ccccc21	i
CCOc1ccc(NC(=O)CS(=O)(=O)Cc2nc(-c3ccc(C)cc3)oc2C)cc1	i
CCCN(CCC)C(=O)C1CCN(c2ncnc3c2nc2n3CCCCC2)CC1	i
COc1ccc(C(=O)NCCn2ccn3nc(-c4cc(C)ccc4C)cc3c2=O)cc1OC	i
CC(=O)N1CCCC1C(=O)Nc1ccc(-c2nc3ccccc3o2)cc1 (stereo not given)	28.2µM*
CCCN1CCCCC12Cc1ccccc1CN(C(=O)CNC(C)=O)C2 (stereo not given)	i
COc1ccc(N2CCN(Cc3nc4c(c(=O)n(C)c(=O)n4C)n3C(C)C)CC2)cc1	i
Cc1ccc(-c2[nH]c3ccccc3c2SCCNC(=O)c2ccc(S(=O)(=O)N(C)C)cc2)cc1	i
CC(=O)N1CCCc2cc(S(=O)(=O)N(Cc3ccccc3)C(C)C)ccc21	i
COC(=O)c1ccc(CSc2nc3c([nH]c4ccccc43)c(=O)n2-c2ccc(OC)cc2)o1	i
O=C(O)c1cc2ccc(OCCc3ccccc3)cc2[nH]1	i
O=C(NCc1ccccc1Cl)c1ccc2oc(=O)n(Cc3ccccc3)c2c1	i
O=C(Nc1cccc(Cl)c1)Nn1cnnc1	i
O=C(c1ccco1)N1CCN(c2nc3ccc(Cl)cc3s2)CC1	i
SMILES	KDM5B inh
COc1ccc(N2CC(C(=O)NCC(F)(F)F)NC2=O)cc1 (stereo not given)	i
O=C(c1cc(C2CC2)nc2c1c(C1CCCN1)nn2-c1ccccc1)N1CCOCC1 (stereo not given)	i
Cc1ccc(C(=O)Nc2ccc(-c3nc4ccccc4o3)cc2)cc1	i
CCOC(=O)c1ccc(NC(=O)c2sc3nc(-c4ccc(F)cc4)cn3c2C)cc1	i
CNc1nc2c(s1)C(c1ccc(F)c(F)c1)CC(=O)N2 (stereo not given)	31.6µM*
CC(=O)Nc1cccc(NC(=O)COc2ccc3c(=O)c(-c4ccccc4)c(C)oc3c2)c1	i
Cc1occc1-c1nc2ccncc2[nH]1	31.6µM*!
CN(Cc1cn(-c2ccccc2)nn1)Cc1ccccc1-n1cccn1	i
COc1cc2c(cc1OC)C(C[C@H]1CN(S(=O)(=O)c3ccc(F)cc3)CC[C@H]1CC(=O)O)=NCC2	i
Cc1ccc2c(C)c(C(=O)N3CC(OCc4ccccc4F)C3)oc2c1	i
CCCNC(=O)N1CCCCCCNC(=O)[C@@H]2CCC[C@@H]21	i
CC(Cc1cccnc1)NC(=O)c1cc(COc2c(F)cccc2F)on1 (stereo not given)	i
COc1cccc(Cc2nc(-c3nnn4c3COC(c3ccc(Cl)cc3)C4)no2)c1 (stereo not given)	i
O=C(COc1cc(F)ccc1[N+](=O)[O-])Nc1ccc2c(c1)OCO2	i
Cc1ccc(OCC(=O)N2CCc3ccccc3C2)c(Br)c1	i
O=C(CCCn1c(=O)[nH]c2ccccc2c1=O)N1CCN(c2ccccc2)CC1	i
CCOC(=O)c1c(S(=O)(=O)NCC(=O)N2CCC3(CC2)OCCO3)c(C)n(C)c1C	i
COc1ccc(S(=O)(=O)N[C@H]2C[C@@H](c3nc(Cc4ccccc4)no3)N(C)C2)cc1	i
COc1ccc(-c2nc3n(n2)C(=O)CC(c2ccc(Cl)cc2)S3)cc1 (stereo not given)	i
COc1ccc(Cl)cc1C(=O)N1CCc2nc3cc(-c4ccccc4)[nH]n3c(=O)c2C1	25.1µM*
CC(C)=CCC1(CO)CCCN(Cc2cc(=O)n3cc(C)sc3n2)C1 (stereo not given)	28.2µM*
COc1ccc(Cl)cc1NCCC(O)c1ccc(F)cc1 (stereo not given)	i
CN1C(=O)c2cccn2CC1C(=O)NC1CCCCCC1 (stereo not given)	i
COCC1CN(Cc2ccc(Br)s2)CC12CCNCC2 (stereo not given)	10µM*
CC(C)CCN1CCNC(=O)C1CC(=O)N(Cc1cnn(C)c1)C1CC1 (stereo not given)	15.8µM*
SMILES	KDM5B inh
CCCSCCCNC(=O)c1ccc2c(c1)nc1n2CCCCC1	i
Cc1nc([C@H]2CCN(Cc3ccc(F)c(F)c3)C[C@H]2NC(=O)C2CC2)n[nH]1	i
O=C(c1cn[nH]c1-c1ccc(F)cc1)N1CCCCC1	i
COc1ccc(NC(=O)Nc2ccc3nc(N4CCOCC4)cc(C)c3c2)cc1OC	i
Cc1nn2c(c1-c1ccccc1-c1ccccc1)N(C(=O)COc1ccccc1)CCC2	i
O=C(O)/C=C/c1c(F)cccc1Cl	i
CCn1c(CO)nnc1C1CC(NC(=O)c2[nH]c3ccc(OC)cc3c2C)C1 (stereo not given)	28.2µM*
CCCN(Cc1nnc(-c2ccccc2Cl)o1)C(=O)c1ccc(S(=O)(=O)N2CCCC2)cc1	i
Cc1cc2n(n1)CCC(=O)N2Cc1ccc(C(=O)NCc2cccs2)cc1	i
CCN(CC)c1cc(C)c2cc(NC(=O)c3cccc(F)c3)ccc2n1	i
CCNC(=O)c1cccc(NC(=O)c2cccc(OCc3c(C)noc3C)c2)c1	i
Cc1ccc(C)c(NC(=O)Cn2cc(S(=O)(=O)NC(C)C)c(S(=O)(=O)NC(C)C)c2)c1	i
O=C(Cn1nnc(-c2cccc(C(F)(F)F)c2)n1)c1c[nH]c2ccccc12	i
CC(C)CNC(=O)c1ccc2c(c1)NC(C)(COc1ccc3[nH]ccc3c1)CO2 (stereo not given)	31.6µM*
CCC(C)NC(=O)Cn1nc(C)c2sc(-c3ccccc3)nc2c1=O (stereo not given)	8.91µM*
COc1ccc(-c2cc3c(=O)n(CCNC(=O)c4ccc(OC)nc4)ccn3n2)cc1	11.2µM*
Cc1ccc(CCC(=O)NC(C)c2cccnc2)c(C)c1 (stereo not given)	i
CC(C)C[C@@H]1N[C@H](C(=O)N2CCC(O)(c3ccccc3)CC2)Cc2cn(C)c3cccc1c23	i
CCOc1ccc(-c2cc3c(=O)n(CCNC(=O)c4ccc(Cl)cc4)ccn3n2)cc1	i
O=C(Nc1cccnc1)c1nc2c(o1)CCN(Cc1ccc(F)cc1F)CC2	i
